Compound activity (PubChem BioAssay)
Wee1 degr inh: Wee1 degradation inhibitors, primary screen, cell-based, HeLa, Wee1K328M-luciferase, luminescence; Wee1-like protein kinase (Homo sapiens), P30291; HeLa Luc-Wee1K328M stability; 100% = proteasome inhibitor MG132 effect; reporter increase, % at 5 µM; 220,000 compounds, 1.2% hits;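 active means activation above the mean of all tested compounds plus 3 SD, set per screening run, cut at about 8.8% in these data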;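 further: cells exposed to compound for 20 h before luminescence read; 0% = DMSO alone and 100% = MG132 at 30 µM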
p97 inhibitor: inhibitors of human p97 ATPase, primary screen, biochemical; Transitional endoplasmic reticulum ATPase (Homo sapiens), P55072; AID 1481, 2009; inhibition, % at 8 µM; recombinant p97 ATPase, Kinase-Glo ATP luminescence, 3 h; 220,000 compounds, 0.42% hits; in the data active means inhibition above about 15%;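 further: 0% = DMSO vehicle and 100% = wells lacking enzyme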
HSV augment: enhancers of HSV replication in host cells, fold increase, host cell viability; maximum fold increase; 220,000 compounds, 0.005% hits; HSV replication augmentation in cells; in the data active means maximum fold increase above about 1.5; tested in PC3 cells
DTT redox prof: compounds producing H2O2 with reducing agent – biochemical, NIH compound library profiling, artefact control for MLSCN library redox annotation, primary screen. DTT-dependent redox cycling H2O2, phenol red/HRP absorbance; 100% = 100 µM peroxide control, 0% = buffer. activation, % at 10 µM. 200,000 compounds, 0.03% hits. AID 878, 2007;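 active means activation of at least 50% relative to the plate's high and low controls in the primary single-dose screen; inactive means activation below 50%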;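 further: compound incubated with DTT at 0.8 mM final as the reducing agent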
Hsp70 act: Hsp70 transcriptional activators, primary screen, cell-based, HeLa, Hsp70 promoter luciferase, luminescence, 10 µM; HeLa Hsp70 promoter luciferase reporter; scaled: vehicle 0, proteasome-inhibitor control 100%; AID 1203, 2008; activation, % at 10 µM; 200,000 compounds, 0.04% hits;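 active means activation above the mean across all tested compounds plus 3 SD, cutoff set per campaign, cut at about 5.5% in these data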;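 further: 100% = MG132 at 30 µM as the positive control and 0% = DMSO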
The depositor's hits bear a star; i = inactive; ? = inconclusive; . = no result shown. Hits are enriched below; roughly 1.6% of the tested compounds scored in any of these assays.

SMILES	Wee1 degr inh	p97 inhibitor	HSV augment	DTT redox prof	Hsp70 act
Clc1ccc(/C=N/NC2=Nc3cccc4cccc2c34)cc1	-4	2	?	1	0
O=C(c1cccs1)N(C(=O)c1cccs1)c1ccc(Br)cn1	3	-8	i	0	0
Oc1cc2c(cc1O)C1c3ccc(O)c(O)c3OCC1(O)C2 (configuration not stated)	1	15*	i	1	0
COc1ccc(/C=N/Nc2nncc3ccccc23)c(OC)c1	8.9*	-3	i	0	0
COc1ccc2nc(SCC(=O)c3ccco3)[nH]c2c1	9.1*	3	i	2	0
Cc1cc(C)n2c(nc3ccccc32)c1C(=O)NN	1	-1	i	.	.
CC(COc1ccccc1)N1CCC(CO)(CCc2ccccc2)CC1 (configuration not stated)	-1	4	i	0	1
Cc1cc(O)c(C(C)C)cc1NC(=O)c1cccc(Cl)c1	9.5*	3	i	0	0
COc1cccc(C(c2c(N)[nH]c(=S)[nH]c2=O)c2c(N)[nH]c(=S)[nH]c2=O)c1	1	10	i	.	.
O=C(CCc1ccccc1)NNC(=O)c1ccccc1C(=O)O	6	7	i	0	0
COc1ccc(Oc2nc(-c3cccnc3)nc3ccccc23)cc1	-2	-1	i	.	.
Cc1cc(-c2cn3ccccc3n2)c(C)n1-c1ccccc1	-2	8	i	0	0
CNC(=O)c1c(Br)cnn1-c1ccc(C)cc1	9.2*	4	i	-1	0
O=C(Oc1oc(-c2ccco2)nc1C=Nc1ccccc1)c1ccoc1	9.0*	0	i	-3	0
O=C(CCn1c(=S)oc2ccccc21)NC1CCCCCCC1	0	4	i	.	.
CCOc1cnc(-c2ccccc2F)o1	6	2	i	0	0
Cc1c(NC(=S)NC(=O)C(C)(C)C)cccc1[N+](=O)[O-]	1	-3	i	0	0
C=CCN1C(=O)C(Cc2ccc(OC)cc2)SC1=Nc1ccc(C(=O)O)cc1 (configuration not stated)	6	2	i	0	-1
O=C(CSc1nc2ccccc2[nH]1)c1ccco1	4	5	i	3	0
COc1cc(C2C(C(=O)c3ccco3)=C(O)C(=O)N2CCc2ccccc2)ccc1O (configuration not stated)	4	5	i	0	0
Fc1ccccc1Oc1nc(-c2ccncc2)nc2ccccc12	8.9*	-2	i	.	.
CCC(=O)O[C@]1(C(=O)CCl)[C@@H](C)C[C@H]2[C@@H]3CCC4=CC(=O)C=C[C@]4(C)[C@@]3(F)[C@@H](O)C[C@@]21C	9.3*	1	i	0	0
O=C(NC(=S)NCCN1CCOCC1)c1ccc(F)cc1	1	9	i	0	0
O=C(N/N=C/c1cccc(OC(=O)N2CCOCC2)c1)c1cccs1	9.1*	1	i	0	0
CS(=O)(=O)N1CCN=C1SCc1ccc([N+](=O)[O-])cc1	9.1*	0	i	0	0
SMILES	Wee1 degr inh	p97 inhibitor	HSV augment	DTT redox prof	Hsp70 act
Cc1ccc2nc(N/C(=N/S(=O)(=O)c3ccc(F)cc3)c3ccccc3)sc2c1	-2	-1	i	0	0
Cc1ccnn1CC(=O)N/N=C/c1ccco1	2	5	i	2	0
CCOc1ccc(NC(=O)Nc2ccc3nccnc3c2)cc1	9.4*	6	i	0	0
O=C(Nc1cccc([N+](=O)[O-])c1)c1cc2ccccc2cc1O	10*	12	i	.	.
COC(=O)c1c(C)cc(C)n2c1nc1ccccc12	9.8*	0	i	2	0
COc1ccc(-n2c(Cc3cccn3C)nnc2SCC(=O)N2CCOCC2)cc1	13*	3	i	-2	0
CC(C)(C)C(=O)NC(=S)Nc1ccccc1C(N)=O	11*	1	i	0	0
O=C(Oc1oc(-c2ccco2)nc1C=Nc1ccccc1)c1ccco1	-2	1	.	2	0
Cc1cc(O)c(C(C)C)cc1NC(=O)c1ccc(Cl)cc1	-2	-2	i	-1	0
Cn1nnnc1SCc1ccc(Cl)cc1	13*	2	i	-1	0
CSCC(C)N1CCC(CO)(CCc2ccccc2)CC1 (configuration not stated)	10.0*	2	i	-2	1
Cc1ccc(C(=O)NC(C)CCc2ccccc2)cc1[N+](=O)[O-] (configuration not stated)	11*	0	i	1	0
CC(C)n1c(=S)[nH]c2scc(-c3cccs3)c2c1=O	9.1*	-1	i	.	.
CC(C)(C)c1ccc(NC(=O)COC(=O)CCN2C(=O)c3cccc([N+](=O)[O-])c3C2=O)cc1	17*	0	i	0	0
Cc1ccc2nc(N/C(=N/S(=O)(=O)c3ccc(F)cc3F)c3ccccc3)sc2c1	9.0*	-1	i	3	0
Cn1nnnc1SCc1ccc(CSc2nnnn2C)cc1	0	0	i	1	0
CCOc1ccc(/C(CCC(=O)O)=N/NC(=S)NCCc2ccccc2)cc1	-2	-7	i	-3	0
COCCn1c(=O)[nH]c2cc(C(=O)NCCN3CCN(c4ccccc4)CC3)ccc2c1=O	11*	4	i	-1	0
Cc1c(C(=O)Nc2cccc([N+](=O)[O-])c2)csc1-c1ccccc1	10*	5	.	2	0
O=C(NNC1=NCCN1Cc1ccccc1)c1cccc(C(F)(F)F)c1	11*	-5	i	.	.
Cc1cc(C(=O)NNC(=O)c2cccc(C(F)(F)F)c2)no1	-3	7	i	.	.
CCOC(=O)N1CCN(C(=O)c2cccn3c(=O)c4cc(Br)ccc4nc23)CC1	-3	2	i	-1	0
CCCCN1C=C(C(=O)OC)C(c2ccccc2Cl)C(C(=O)OC)=C1	-3	3	i	-2	0
CC(C)(C)OC(=O)NCC(=O)NCC(=O)OCc1ccccc1	-1	1	i	-5	0
COc1ccc(-n2c(C)cc(-c3cn4cccc(C)c4n3)c2C)cc1	8.8*	4	i	-1	0
CCN(CC)CCN(C(=O)c1cccc(N2C(=O)CCC2=O)c1)c1nc2cc3c(cc2s1)OCO3	4	1	i	-1	0
